# Experiments:
# Test in all cases: DAPPL (digital affinity profiling via proximity ligation, sequencing); 10 mM Tris-HCl pH 7.5, 50 mM NaCl, 1 mM DTT, 4% glycerol, room temperature, 30 min; GST-TFs on glutathione beads, 16-mer random dsDNA library, 0.1% formaldehyde crosslink after washing; high values mean tight binding
# FLI1 = biological target: T1, FLI1 (Homo sapiens, UniProt Q01543 1-452); conditions: protein: recombinant; tags: N-terminal GST; dsDNA, one strand shown
# T1 sequence: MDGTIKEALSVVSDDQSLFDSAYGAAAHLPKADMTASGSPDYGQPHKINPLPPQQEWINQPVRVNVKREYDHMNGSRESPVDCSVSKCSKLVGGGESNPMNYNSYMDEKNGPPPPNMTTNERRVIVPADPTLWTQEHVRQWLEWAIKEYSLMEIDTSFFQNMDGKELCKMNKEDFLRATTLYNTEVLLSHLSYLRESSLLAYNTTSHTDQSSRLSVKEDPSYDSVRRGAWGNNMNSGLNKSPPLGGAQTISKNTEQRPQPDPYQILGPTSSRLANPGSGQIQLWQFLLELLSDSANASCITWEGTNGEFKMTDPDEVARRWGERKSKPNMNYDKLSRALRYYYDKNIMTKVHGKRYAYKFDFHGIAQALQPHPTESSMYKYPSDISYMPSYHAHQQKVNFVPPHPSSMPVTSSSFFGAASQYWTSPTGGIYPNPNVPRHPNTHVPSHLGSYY
# Procedure, shortened: (§1)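 Each value of binding signal is a hexamer's read frequency for a factor divided by the same hexamer's frequency in the tag-only sample. Barcoded, bead-captured GST fusions of human transcription factors made in yeast were pooled with that sample and incubated with 200 nmole of a random double-stranded 16-mer DNA library in Tris/NaCl/DTT/glycerol buffer at room temperature for 30 min. Washing, 0.1% formaldehyde crosslinking, proximity ligation, PCR and Illumina NextSeq500 sequencing followed.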
# ELK1 = biological target: T2, ELK1 (Homo sapiens, UniProt P19419 1-428); conditions: protein: recombinant; tags: N-terminal GST; dsDNA, one strand shown
# T2 sequence: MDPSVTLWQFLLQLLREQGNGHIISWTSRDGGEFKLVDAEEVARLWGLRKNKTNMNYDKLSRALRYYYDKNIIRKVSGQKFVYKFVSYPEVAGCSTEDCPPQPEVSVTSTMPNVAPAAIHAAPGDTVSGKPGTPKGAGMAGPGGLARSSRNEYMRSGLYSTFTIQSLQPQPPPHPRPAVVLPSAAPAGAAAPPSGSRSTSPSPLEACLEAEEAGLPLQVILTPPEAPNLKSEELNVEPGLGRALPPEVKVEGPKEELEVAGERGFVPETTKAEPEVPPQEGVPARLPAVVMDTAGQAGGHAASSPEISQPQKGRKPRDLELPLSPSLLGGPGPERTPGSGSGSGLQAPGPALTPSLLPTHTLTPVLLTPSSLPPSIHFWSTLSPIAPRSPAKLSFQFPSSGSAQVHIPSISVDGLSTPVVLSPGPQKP
# Procedure, shortened: as §1
# GABPA = biological target: T3, GABPA (Homo sapiens, UniProt Q06546 1-454); conditions: protein: recombinant; tags: N-terminal GST; dsDNA, one strand shown
# T3 sequence: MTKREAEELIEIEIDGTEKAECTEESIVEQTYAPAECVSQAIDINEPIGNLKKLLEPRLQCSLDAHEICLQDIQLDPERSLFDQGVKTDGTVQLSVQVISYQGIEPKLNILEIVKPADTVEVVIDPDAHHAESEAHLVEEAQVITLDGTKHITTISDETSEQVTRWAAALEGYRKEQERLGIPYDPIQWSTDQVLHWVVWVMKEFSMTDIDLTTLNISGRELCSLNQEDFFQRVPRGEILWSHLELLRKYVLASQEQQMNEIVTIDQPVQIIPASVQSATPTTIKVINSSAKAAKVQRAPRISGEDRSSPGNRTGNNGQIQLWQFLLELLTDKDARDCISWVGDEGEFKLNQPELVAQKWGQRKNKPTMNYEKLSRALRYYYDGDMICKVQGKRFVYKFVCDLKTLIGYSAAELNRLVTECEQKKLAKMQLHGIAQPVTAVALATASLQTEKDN
# Procedure, shortened: as §1
# ERG = biological target: T4, ERG (Homo sapiens, UniProt P11308 1-479); conditions: protein: recombinant; tags: N-terminal GST; dsDNA, one strand shown
# T4 sequence: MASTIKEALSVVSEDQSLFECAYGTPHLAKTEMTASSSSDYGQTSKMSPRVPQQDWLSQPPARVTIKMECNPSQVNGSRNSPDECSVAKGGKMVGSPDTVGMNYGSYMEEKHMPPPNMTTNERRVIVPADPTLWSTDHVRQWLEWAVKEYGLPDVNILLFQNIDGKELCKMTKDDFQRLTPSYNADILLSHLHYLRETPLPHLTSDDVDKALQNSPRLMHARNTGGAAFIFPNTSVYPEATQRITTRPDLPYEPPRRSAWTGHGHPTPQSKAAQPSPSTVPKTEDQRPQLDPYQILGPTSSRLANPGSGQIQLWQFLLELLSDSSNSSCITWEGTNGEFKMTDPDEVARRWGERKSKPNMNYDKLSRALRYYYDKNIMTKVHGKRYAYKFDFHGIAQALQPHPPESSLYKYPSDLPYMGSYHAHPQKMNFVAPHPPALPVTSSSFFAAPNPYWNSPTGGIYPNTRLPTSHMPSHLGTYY
# Procedure, shortened: as §1
# ELF1 = ELF1 (Homo sapiens, UniProt P32519 1-619); conditions: protein: recombinant; tags: N-terminal GST; dsDNA, one strand shown
# Procedure, shortened: as §1
# EHF = biological target: T5, EHF (Homo sapiens, UniProt Q9NZC4 1-300); conditions: protein: recombinant; tags: N-terminal GST; dsDNA, one strand shown
# T5 sequence: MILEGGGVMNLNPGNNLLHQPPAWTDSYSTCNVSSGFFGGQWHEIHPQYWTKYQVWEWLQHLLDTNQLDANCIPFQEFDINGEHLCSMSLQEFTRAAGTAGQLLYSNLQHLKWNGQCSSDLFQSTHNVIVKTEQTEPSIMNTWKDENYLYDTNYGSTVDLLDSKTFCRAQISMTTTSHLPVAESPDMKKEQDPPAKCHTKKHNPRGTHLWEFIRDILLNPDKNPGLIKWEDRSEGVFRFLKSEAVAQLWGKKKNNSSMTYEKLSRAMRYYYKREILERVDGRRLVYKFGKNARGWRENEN
# Procedure, shortened: as §1
# SPI1 = SPI1 (Homo sapiens, UniProt P17947 1-270); conditions: protein: recombinant; tags: N-terminal GST; dsDNA, one strand shown
# Procedure, shortened: as §1
# SPIB = SPIB (Homo sapiens, UniProt Q01892 1-262); conditions: protein: recombinant; tags: N-terminal GST; dsDNA, one strand shown
# Procedure, shortened: as §1
# ELK3 = biological target: T6, ELK3 (Homo sapiens, UniProt P41970 1-407); conditions: protein: recombinant; tags: N-terminal GST; dsDNA, one strand shown
# T6 sequence: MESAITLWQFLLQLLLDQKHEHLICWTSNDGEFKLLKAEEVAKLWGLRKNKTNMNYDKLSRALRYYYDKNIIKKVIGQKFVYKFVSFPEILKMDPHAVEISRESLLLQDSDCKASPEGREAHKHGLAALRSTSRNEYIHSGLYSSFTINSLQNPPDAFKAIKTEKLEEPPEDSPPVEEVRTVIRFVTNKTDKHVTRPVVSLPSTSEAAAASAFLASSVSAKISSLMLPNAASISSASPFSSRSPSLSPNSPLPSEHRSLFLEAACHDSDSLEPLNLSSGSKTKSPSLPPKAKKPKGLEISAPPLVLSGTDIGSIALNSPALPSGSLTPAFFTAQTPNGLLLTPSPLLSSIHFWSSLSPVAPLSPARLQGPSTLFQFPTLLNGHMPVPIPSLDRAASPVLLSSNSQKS
# Procedure, shortened: as §1
# FEV = biological target: T7, FEV (Homo sapiens, UniProt Q99581 1-238); conditions: protein: recombinant; tags: N-terminal GST; dsDNA, one strand shown
# T7 sequence: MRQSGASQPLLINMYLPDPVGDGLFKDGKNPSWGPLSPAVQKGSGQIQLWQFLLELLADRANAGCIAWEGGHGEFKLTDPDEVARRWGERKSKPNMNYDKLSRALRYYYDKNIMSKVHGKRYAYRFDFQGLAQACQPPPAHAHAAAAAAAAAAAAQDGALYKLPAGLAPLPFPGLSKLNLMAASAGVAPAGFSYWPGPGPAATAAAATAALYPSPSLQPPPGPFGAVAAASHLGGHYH
# Procedure, shortened: as §1
# ETV5 = ETV5 (Homo sapiens, UniProt P41161 1-510); conditions: protein: recombinant; tags: N-terminal GST; dsDNA, one strand shown
# Procedure, shortened: as §1
# HSF1 = HSF1 (Homo sapiens, UniProt Q00613 1-529); conditions: protein: recombinant; tags: N-terminal GST; chain copies: 3; dsDNA, one strand shown
# Procedure, shortened: as §1
# SPIC = biological target: T8, SPIC (Homo sapiens, UniProt Q8N5J4 1-248); conditions: protein: recombinant; tags: N-terminal GST; dsDNA, one strand shown
# T8 sequence: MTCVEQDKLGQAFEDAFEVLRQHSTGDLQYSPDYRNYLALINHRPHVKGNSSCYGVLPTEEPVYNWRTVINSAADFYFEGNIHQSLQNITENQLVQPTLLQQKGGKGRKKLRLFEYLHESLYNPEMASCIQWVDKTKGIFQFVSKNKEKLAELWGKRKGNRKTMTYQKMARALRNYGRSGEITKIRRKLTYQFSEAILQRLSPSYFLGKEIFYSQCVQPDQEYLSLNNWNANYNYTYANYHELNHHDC
# Procedure, shortened: as §1
# ELF4 = ELF4 (Homo sapiens, UniProt Q99607 1-663); conditions: protein: recombinant; tags: N-terminal GST; dsDNA, one strand shown
# Procedure, shortened: as §1
# ELK4 = biological target: T9, ELK4 (Homo sapiens, UniProt P28324-2 1-405); conditions: protein: recombinant; tags: N-terminal GST; dsDNA, one strand shown
# T9 sequence: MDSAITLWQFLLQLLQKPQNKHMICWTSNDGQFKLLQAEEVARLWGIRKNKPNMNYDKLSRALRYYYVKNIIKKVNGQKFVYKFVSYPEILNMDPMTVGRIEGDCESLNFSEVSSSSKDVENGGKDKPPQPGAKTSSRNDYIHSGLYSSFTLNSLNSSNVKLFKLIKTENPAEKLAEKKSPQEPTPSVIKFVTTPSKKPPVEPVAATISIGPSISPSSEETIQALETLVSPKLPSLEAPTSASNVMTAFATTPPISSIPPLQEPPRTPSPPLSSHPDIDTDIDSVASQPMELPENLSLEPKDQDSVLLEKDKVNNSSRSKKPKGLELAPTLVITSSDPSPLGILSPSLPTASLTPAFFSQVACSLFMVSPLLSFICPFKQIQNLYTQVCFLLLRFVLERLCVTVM
# Procedure, shortened: as §1
# ETV2 = biological target: T10, ETV2 (Homo sapiens, UniProt O00321 1-342); conditions: protein: recombinant; tags: N-terminal GST; dsDNA, one strand shown
# T10 sequence: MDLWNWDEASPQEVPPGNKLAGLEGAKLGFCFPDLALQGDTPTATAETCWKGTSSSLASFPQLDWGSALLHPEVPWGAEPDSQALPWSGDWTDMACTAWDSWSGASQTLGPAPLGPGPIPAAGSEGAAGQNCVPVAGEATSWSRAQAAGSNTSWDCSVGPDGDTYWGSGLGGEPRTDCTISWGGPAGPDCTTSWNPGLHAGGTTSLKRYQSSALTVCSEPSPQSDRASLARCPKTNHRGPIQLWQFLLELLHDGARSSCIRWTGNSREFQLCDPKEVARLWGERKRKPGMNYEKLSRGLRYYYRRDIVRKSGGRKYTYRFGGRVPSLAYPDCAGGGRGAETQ
# Procedure, shortened: as §1
# ELF3 = biological target: T11, ELF3 (Homo sapiens, UniProt P78545 1-371); conditions: protein: recombinant; tags: N-terminal GST; dsDNA, one strand shown
# T11 sequence: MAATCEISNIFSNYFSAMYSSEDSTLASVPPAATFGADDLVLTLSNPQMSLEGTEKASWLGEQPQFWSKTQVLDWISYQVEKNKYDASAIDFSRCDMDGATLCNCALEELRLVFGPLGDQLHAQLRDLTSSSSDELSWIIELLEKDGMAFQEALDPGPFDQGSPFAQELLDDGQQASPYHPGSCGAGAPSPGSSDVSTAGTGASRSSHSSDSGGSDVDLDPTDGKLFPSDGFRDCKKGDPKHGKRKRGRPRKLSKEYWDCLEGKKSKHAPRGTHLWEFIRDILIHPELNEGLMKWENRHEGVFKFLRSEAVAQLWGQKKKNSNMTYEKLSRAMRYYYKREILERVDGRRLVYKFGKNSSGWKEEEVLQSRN
# Procedure, shortened: as §1
# CRX = CRX (Homo sapiens, UniProt O43186 1-299); conditions: protein: recombinant; tags: N-terminal GST; dsDNA, one strand shown
# Procedure, shortened: as §1
# ETV1 = ETV1 (Homo sapiens, UniProt P50549 1-477); conditions: protein: recombinant; tags: N-terminal GST; dsDNA, one strand shown
# Procedure, shortened: as §1
# HSF1, sequence (Q00613 whole entry): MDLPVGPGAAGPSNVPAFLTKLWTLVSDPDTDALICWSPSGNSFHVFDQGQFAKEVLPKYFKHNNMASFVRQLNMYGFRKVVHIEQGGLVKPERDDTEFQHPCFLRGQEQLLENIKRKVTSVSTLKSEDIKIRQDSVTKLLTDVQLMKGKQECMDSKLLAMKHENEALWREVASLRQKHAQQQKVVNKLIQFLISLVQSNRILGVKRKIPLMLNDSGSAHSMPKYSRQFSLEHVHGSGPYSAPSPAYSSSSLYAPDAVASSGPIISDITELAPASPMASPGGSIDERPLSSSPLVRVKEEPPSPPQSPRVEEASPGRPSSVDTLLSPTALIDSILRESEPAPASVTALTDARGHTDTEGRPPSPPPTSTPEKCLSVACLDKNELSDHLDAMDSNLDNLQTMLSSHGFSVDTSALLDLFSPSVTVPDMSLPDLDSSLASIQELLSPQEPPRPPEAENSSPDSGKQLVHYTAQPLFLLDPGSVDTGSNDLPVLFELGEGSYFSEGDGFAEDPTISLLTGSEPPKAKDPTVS
# CRX, sequence (O43186 whole entry): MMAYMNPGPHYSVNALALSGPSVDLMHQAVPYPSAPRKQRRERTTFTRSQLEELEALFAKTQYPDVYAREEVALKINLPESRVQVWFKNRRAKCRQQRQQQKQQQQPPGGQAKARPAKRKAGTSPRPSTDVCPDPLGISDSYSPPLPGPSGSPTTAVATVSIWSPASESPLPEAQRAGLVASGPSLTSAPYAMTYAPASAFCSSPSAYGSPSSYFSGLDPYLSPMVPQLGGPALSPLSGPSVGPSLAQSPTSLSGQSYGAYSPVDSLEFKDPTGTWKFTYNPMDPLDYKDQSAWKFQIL
# ELF4, sequence (Q99607 whole entry): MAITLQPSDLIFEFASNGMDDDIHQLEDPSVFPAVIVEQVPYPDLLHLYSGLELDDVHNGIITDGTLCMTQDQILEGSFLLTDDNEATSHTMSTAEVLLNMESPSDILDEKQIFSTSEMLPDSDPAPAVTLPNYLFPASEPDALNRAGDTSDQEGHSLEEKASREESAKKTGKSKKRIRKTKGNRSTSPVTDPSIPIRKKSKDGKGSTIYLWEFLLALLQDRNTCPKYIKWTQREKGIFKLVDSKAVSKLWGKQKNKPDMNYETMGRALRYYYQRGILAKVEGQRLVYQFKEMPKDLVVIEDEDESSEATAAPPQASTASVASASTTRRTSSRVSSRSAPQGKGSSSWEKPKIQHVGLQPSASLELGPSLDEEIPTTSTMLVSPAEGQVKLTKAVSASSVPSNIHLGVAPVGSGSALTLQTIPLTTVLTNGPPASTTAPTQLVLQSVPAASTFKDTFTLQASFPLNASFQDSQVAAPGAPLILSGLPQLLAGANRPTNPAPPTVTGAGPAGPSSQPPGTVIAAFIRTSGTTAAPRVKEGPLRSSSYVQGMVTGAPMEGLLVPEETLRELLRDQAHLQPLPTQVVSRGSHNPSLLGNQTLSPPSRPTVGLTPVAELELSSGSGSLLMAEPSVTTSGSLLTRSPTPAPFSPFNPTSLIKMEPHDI
# ELF1, sequence (P32519 whole entry): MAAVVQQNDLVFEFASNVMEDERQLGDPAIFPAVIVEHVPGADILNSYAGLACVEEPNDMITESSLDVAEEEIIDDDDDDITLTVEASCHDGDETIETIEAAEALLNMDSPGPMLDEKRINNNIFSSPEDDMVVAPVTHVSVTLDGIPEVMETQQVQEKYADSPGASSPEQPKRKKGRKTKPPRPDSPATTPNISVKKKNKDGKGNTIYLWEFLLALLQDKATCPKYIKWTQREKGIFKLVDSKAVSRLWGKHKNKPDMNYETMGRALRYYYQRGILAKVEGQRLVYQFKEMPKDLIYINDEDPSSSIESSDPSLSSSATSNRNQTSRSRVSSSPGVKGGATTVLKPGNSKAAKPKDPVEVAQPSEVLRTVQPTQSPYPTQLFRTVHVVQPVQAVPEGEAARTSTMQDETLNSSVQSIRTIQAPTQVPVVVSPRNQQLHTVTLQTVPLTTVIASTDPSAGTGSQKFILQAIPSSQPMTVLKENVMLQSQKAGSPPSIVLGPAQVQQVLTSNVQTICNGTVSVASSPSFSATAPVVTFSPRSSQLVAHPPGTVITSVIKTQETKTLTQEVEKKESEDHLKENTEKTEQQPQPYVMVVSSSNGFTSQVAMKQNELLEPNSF
# SPIB, sequence (Q01892 whole entry): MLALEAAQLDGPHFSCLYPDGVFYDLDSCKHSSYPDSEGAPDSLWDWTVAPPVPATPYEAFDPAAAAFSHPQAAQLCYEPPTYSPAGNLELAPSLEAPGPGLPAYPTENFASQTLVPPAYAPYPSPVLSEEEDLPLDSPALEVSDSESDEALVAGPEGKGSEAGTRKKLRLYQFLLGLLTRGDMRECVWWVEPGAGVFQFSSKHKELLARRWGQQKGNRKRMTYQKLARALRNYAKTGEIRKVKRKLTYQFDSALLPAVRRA
# ETV1, sequence (P50549 whole entry): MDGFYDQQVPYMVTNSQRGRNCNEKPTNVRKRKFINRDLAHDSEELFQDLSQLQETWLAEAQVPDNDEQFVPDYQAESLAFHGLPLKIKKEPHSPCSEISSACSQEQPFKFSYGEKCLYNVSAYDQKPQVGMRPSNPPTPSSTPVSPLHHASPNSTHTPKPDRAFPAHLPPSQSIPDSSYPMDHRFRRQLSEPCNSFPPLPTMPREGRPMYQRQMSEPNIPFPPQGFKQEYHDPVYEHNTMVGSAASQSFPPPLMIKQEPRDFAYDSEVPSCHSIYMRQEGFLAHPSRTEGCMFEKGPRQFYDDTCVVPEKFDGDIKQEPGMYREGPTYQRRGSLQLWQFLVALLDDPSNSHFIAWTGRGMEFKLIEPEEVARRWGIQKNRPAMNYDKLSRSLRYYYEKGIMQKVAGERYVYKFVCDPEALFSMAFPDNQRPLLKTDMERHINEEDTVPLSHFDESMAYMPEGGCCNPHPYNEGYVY
# ETV5, sequence (P41161 whole entry): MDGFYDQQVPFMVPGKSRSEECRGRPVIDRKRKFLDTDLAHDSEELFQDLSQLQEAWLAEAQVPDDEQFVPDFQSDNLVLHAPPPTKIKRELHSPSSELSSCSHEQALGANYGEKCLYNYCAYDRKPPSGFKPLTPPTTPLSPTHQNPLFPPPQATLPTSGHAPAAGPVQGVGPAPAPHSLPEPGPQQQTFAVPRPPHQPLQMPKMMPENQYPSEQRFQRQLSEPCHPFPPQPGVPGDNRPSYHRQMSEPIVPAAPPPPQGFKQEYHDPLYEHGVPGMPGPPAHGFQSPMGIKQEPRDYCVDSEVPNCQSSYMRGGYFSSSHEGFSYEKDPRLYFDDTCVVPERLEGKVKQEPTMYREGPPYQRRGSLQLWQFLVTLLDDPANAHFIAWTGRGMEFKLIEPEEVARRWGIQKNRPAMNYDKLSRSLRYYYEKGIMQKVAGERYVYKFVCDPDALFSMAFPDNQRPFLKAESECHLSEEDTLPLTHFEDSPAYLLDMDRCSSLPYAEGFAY
sequence,measurement,setting,value
TCTTAA,binding signal,FLI1,"1.18 fold enrichment (6-mer frequency, TF over GST control)"
same,binding signal,ELK1,"1.13 fold enrichment (6-mer frequency, TF over GST control)"
same,binding signal,GABPA,"1.16 fold enrichment (6-mer frequency, TF over GST control)"
same,binding signal,ERG,"1.21 fold enrichment (6-mer frequency, TF over GST control)"
same,binding signal,ELF1,"1.23 fold enrichment (6-mer frequency, TF over GST control)"
same,binding signal,EHF,"1.09 fold enrichment (6-mer frequency, TF over GST control)"
same,binding signal,SPI1,"1.23 fold enrichment (6-mer frequency, TF over GST control)"
same,binding signal,SPIB,"1.23 fold enrichment (6-mer frequency, TF over GST control)"
same,binding signal,ELK3,"1.23 fold enrichment (6-mer frequency, TF over GST control)"
same,binding signal,FEV,"1.24 fold enrichment (6-mer frequency, TF over GST control)"
same,binding signal,ETV5,"1.2 fold enrichment (6-mer frequency, TF over GST control)"
same,binding signal,HSF1,"1.88 fold enrichment (6-mer frequency, TF over GST control)"
same,binding signal,SPIC,"1.2 fold enrichment (6-mer frequency, TF over GST control)"
same,binding signal,ELF4,"1.19 fold enrichment (6-mer frequency, TF over GST control)"
same,binding signal,ELK4,"1.18 fold enrichment (6-mer frequency, TF over GST control)"
same,binding signal,ETV2,"1.25 fold enrichment (6-mer frequency, TF over GST control)"
same,binding signal,ELF3,"1.24 fold enrichment (6-mer frequency, TF over GST control)"
same,binding signal,CRX,"2.69 fold enrichment (6-mer frequency, TF over GST control)"
same,binding signal,ETV1,"1.12 fold enrichment (6-mer frequency, TF over GST control)"

# From paper PMC7862700, “An all-to-all approach to the identification of sequence-specific readers for epigenetic DNA modifications on cytosine”
